Data from PubChem BioAssay (EPA / NIEHS).
Active and inactive are the calls of the source. Rule for the calls: active = hit-call score of the fitted dose curve at least 0.9, where 1 is the maximum; inactive = score below 0.9.

How the values were obtained:
[1] = read-out: Transforming growth factor beta 1 (TGFb1), TGFB1 (gene 7040); experiment: BSK_KF3CT_TGFb1: BioMAP Diversity Plus: KF3CT Assay for Transforming growth factor beta 1 (TGFb1) Biomarker Activity (AID 2283072); conditions: primary human keratinocytes with fibroblasts; actives raise or lower the signal
Procedure, shortened: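 ELISA quantifies TGF-b1 at 24 h post-dose in a primary human skin co-culture of keratinocytes and fibroblasts, with gain or loss judged against DMSO. Parallel SRB total-protein staining flags overt cytotoxicity.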

[2] = read-out: C-C motif chemokine 2 (Homo sapiens) (UniProt P13500); experiment: BSK_KF3CT_MCP1: BioMAP Diversity Plus: KF3CT Assay for Monocyte Chemoattractant Protein 1 (MCP1/CCL2) Biomarker Activity (AID 2283073); conditions: primary human keratinocytes with fibroblasts; actives raise or lower the signal
Procedure, shortened: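 KF3CT skin co-culture (keratinocytes/foreskin fibroblasts), 24 h post-dose; MCP-1 by ELISA; gain/loss of signal fit bidirectionally vs DMSO baseline.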

[3] = read-out: Matrix Metallopeptidase 9 (MMP9), MMP9 (gene 4318); experiment: BSK_KF3CT_MMP9: BioMAP Diversity Plus: KF3CT Assay for Matrix Metallopeptidase 9 (MMP9) Biomarker Activity (AID 2283074); conditions: primary human keratinocytes with fibroblasts; actives raise or lower the signal;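 for AC50: MMP9 protein level quantified by ELISA in the co-culture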
Procedure, shortened: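 MMP-9 quantified by ELISA after 24 h chemical treatment of primary human skin keratinocyte/fibroblast co-cultures; gain or loss fitted against DMSO, with parallel SRB staining (0.1% SRB, 560 nm) for overt cytotoxicity.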

[4] = read-out: urokinase plasminogen activator (uPA), PLAU (gene 5328); experiment: BSK_KF3CT_uPA: BioMAP Diversity Plus: KF3CT Assay for urokinase plasminogen activator (uPA) Biomarker Activity (AID 2283075); conditions: primary human keratinocytes with fibroblasts; actives raise or lower the signal
Procedure, shortened: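 ELISA read-out of uPA 24 h after dosing human skin keratinocytes co-cultured with foreskin fibroblasts. Signal change fitted both ways relative to DMSO; sulforhodamine B on parallel cultures marks overt cytotoxicity.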

[5] = read-out: CD40, CD40 (gene 958); experiment: BSK_LPS_CD40: BioMAP Diversity Plus: LPS Assay for CD40 Biomarker Activity (AID 2283076); conditions: primary human HUVEC with PBMC; actives raise or lower the signal
Procedure, shortened: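 ELISA readout of CD40 in HUVEC/PBMC co-culture (BSK_LPS system), 24 h post-dosing; bidirectional curve fit, DMSO baseline; parallel SRB total-protein staining for cytotoxicity.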

[6] = read-out: E-selectin (Homo sapiens) (UniProt P16581); experiment: BSK_LPS_Eselectin: BioMAP Diversity Plus: LPS Assay for Eselectin Biomarker Activity (AID 2283077); conditions: primary human HUVEC with PBMC; actives raise or lower the signal
Procedure, shortened: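 ELISA readout of E-selectin, 24 h post-dose, HUVEC + PBMC co-culture (LPS system). Gain or loss of signal vs DMSO baseline, bidirectional fit.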

[7] = read-out: Interleukin-8 (IL8), CXCL8 (gene 3576); experiment: BSK_LPS_IL8: BioMAP Diversity Plus: LPS Assay for Interleukin-8 (IL8) Biomarker Activity (AID 2283078); conditions: primary human HUVEC with PBMC; actives raise or lower the signal
Procedure, shortened: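 HUVEC + PBMC co-culture, LPS-activated; test chemicals dosed, IL-8 read by ELISA at 24 h. Bidirectional curve fit vs DMSO baseline (gain or loss of signal).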

[8] = BSK_LPS_SRB: Viability Assessment in the BioMAP Diversity Plus: LPS Assay (AID 2283079); conditions: primary human HUVEC with PBMC;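 note: total protein by sulforhodamine B absorbance as a cytotoxicity measure; measured one day after compound addition; fitted in both directions against DMSO so loss or gain of signal counts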
Procedure, shortened: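 HUVEC + PBMC co-culture, LPS-stimulated; compound 24 h. 10% TCA fix, 0.1% SRB stain, A560. Bidirectional fit vs DMSO.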

[9] = read-out: Interleukin-1 alpha (IL1a), IL1A (gene 3552); experiment: BSK_LPS_IL1a: BioMAP Diversity Plus: LPS Assay for Interleukin-1 alpha (IL1a) Biomarker Activity (AID 2283080); conditions: primary human HUVEC with PBMC; actives raise or lower the signal
Procedure, shortened: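 HUVEC/PBMC co-culture, LPS system; 24 h after dosing; IL-1a by ELISA; gain or loss of signal fitted bidirectionally vs DMSO baseline.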

[10] = read-out: Monocyte Chemoattractant Protein-1 (MCP1), CCL2 (gene 6347); experiment: BSK_LPS_MCP1: BioMAP Diversity Plus: LPS Assay for Monocyte Chemoattractant Protein-1 (MCP1) Biomarker Activity (AID 2283081); conditions: primary human HUVEC with PBMC; actives raise or lower the signal;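 for AC50: secreted MCP-1 protein quantified by ELISA in culture supernatant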
Procedure, shortened: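 ELISA read-out of MCP-1 after 24 h chemical dosing of a human umbilical vein endothelial cell/peripheral blood mononuclear cell co-culture stimulated with LPS. Gain or loss of signal fitted relative to DMSO controls.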

[11] = read-out: Macrophage colony-stimulating factor (MCSF), CSF1 (gene 1435); experiment: BSK_LPS_MCSF: BioMAP Diversity Plus: LPS Assay for Macrophage colony-stimulating factor (MCSF) Biomarker Activity (AID 2283083); conditions: primary human HUVEC with PBMC; actives raise or lower the signal
Procedure, shortened: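 HUVEC + PBMC co-culture (human primary), 24 h post-dose; M-CSF by ELISA; gain/loss of signal fitted bidirectionally vs DMSO baseline.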

[12] = read-out: Tissue Factor, F3 (gene 2152); experiment: BSK_LPS_TissueFactor: BioMAP Diversity Plus: LPS Assay for Tissue Factor Biomarker Activity (AID 2283084); conditions: primary human HUVEC with PBMC; actives raise or lower the signal
Procedure, shortened: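 HUVEC/PBMC co-culture, LPS-activated; CD142 ELISA read 24 h post-dose; bidirectional curve fit vs DMSO negative control.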

[13] = read-out: Tumor necrosis factor (Homo sapiens) (UniProt P01375); experiment: BSK_LPS_TNFa: BioMAP Diversity Plus: LPS Assay for Tumour Necrosis Factor alpha (TNFa) Biomarker Activity (AID 2283085); conditions: primary human HUVEC with PBMC; actives raise or lower the signal;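 for AC50: TNFa protein level quantified by ELISA in the co-culture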
Procedure, shortened: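 TNFa was quantified by ELISA in LPS-activated co-cultures of human endothelial cells and PBMC, 24 h post-dosing. Both increases and decreases versus DMSO were fitted.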

[14] = read-out: Vascular cell adhesion molecule 1 (VCAM1), VCAM1 (gene 7412); experiment: BSK_LPS_VCAM1: BioMAP Diversity Plus: LPS Assay for Vascular cell adhesion molecule 1 (VCAM1) Biomarker Activity (AID 2283086); conditions: primary human HUVEC with PBMC; actives raise or lower the signal
Procedure, shortened: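 VCAM-1 quantified by ELISA in an LPS-activated co-culture of human endothelial cells and peripheral blood mononuclear cells, read 24 h post-treatment. Fitted in both directions versus DMSO; parallel SRB staining flags overt cytotoxicity.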

[15] = read-out: CD38, CD38 (gene 952); experiment: BSK_SAg_CD38: BioMAP Diversity Plus: SAg Assay for CD38 Biomarker Activity (AID 2283087); conditions: primary human HUVEC with PBMC; actives raise or lower the signal
Procedure, shortened: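 CD38 quantified by ELISA (fluorescence) in a superantigen-activated endothelial cell–PBMC co-culture at 24 h post-dose. Activity fitted in both directions relative to DMSO; parallel SRB and Alamar Blue cytotoxicity read-outs.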

[16] = read-out: CD69, CD69 (gene 969); experiment: BSK_SAg_CD69: BioMAP Diversity Plus: SAg Assay for CD69 Biomarker Activity (AID 2283089); conditions: primary human HUVEC with PBMC; actives raise or lower the signal
Procedure, shortened: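 Values derive from bidirectional fitting relative to DMSO vehicle. Cells: umbilical vein endothelium plus peripheral blood mononuclear cells, treated 24 h before fluorescent ELISA for CD69.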

[17] = read-out: Monocyte Chemoattractant Protein-1 (MCP1), CCL2 (gene 6347); experiment: BSK_SAg_MCP1: BioMAP Diversity Plus: SAg Assay for Monocyte Chemoattractant Protein-1 (MCP1) Biomarker Activity (AID 2283090); conditions: primary human HUVEC with PBMC; actives raise or lower the signal
Procedure, shortened: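 Values derive from bidirectional fitting of ELISA-measured MCP1 against DMSO controls. Readings were taken 24 h after dosing human vascular endothelial cells co-cultured with peripheral blood mononuclear cells under superantigen stimulation.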

[18] = read-out: E-selectin (Homo sapiens) (UniProt P16581); experiment: BSK_SAg_Eselectin: BioMAP Diversity Plus: SAg Assay for Eselectin Biomarker Activity (AID 2283091); conditions: primary human HUVEC with PBMC; actives raise or lower the signal
Procedure, shortened: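 E-selectin ELISA readout at 24 h post-dosing in human umbilical vein endothelial cell/PBMC co-culture; gain or loss of signal fitted relative to DMSO baseline.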

[19] = BSK_LPS_PGE2: BioMAP Diversity Plus: LPS Assay for Prostaglandin E2 (PGE2) Biomarker Activity (AID 2283082); conditions: primary human HUVEC with PBMC; actives raise or lower the signal;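 for AC50: secreted prostaglandin E2 measured by ELISA in LPS-stimulated co-culture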
Procedure, shortened: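 PGE2 release measured by ELISA in an LPS-activated co-culture of human umbilical vein endothelial cells and peripheral blood mononuclear cells, read at 24 h post-dosing. DMSO served as baseline for bidirectional curve fitting.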

[20] = read-out: CD40, CD40 (gene 958); experiment: BSK_SAg_CD40: BioMAP Diversity Plus: SAg Assay for CD40 Biomarker Activity (AID 2283088); conditions: primary human HUVEC with PBMC; actives raise or lower the signal
Procedure, shortened: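 HUVEC/PBMC co-culture, 24 h post-dose; CD40 by ELISA, fluorescence intensity; bidirectional fit vs DMSO negative control.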

Measured: AC50

Chain of E-selectin (Homo sapiens) (P16581 whole entry, looked up): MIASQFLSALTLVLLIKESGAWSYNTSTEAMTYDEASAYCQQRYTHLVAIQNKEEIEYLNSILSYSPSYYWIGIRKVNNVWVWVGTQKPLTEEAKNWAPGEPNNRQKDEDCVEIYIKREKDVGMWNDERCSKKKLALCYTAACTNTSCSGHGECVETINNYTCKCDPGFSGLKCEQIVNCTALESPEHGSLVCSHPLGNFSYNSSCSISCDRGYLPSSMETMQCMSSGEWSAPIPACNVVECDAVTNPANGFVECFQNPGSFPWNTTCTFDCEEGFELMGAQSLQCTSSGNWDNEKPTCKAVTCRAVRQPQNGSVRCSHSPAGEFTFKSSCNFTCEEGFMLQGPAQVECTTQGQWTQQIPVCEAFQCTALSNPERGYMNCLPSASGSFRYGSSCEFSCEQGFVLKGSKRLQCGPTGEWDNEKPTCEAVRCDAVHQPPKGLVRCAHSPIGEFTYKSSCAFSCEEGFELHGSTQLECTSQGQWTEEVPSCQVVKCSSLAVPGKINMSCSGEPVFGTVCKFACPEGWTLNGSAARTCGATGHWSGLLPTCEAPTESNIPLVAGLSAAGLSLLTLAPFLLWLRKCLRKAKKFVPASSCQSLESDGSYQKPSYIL
Chain of Tumor necrosis factor (Homo sapiens) (P01375 whole entry, looked up): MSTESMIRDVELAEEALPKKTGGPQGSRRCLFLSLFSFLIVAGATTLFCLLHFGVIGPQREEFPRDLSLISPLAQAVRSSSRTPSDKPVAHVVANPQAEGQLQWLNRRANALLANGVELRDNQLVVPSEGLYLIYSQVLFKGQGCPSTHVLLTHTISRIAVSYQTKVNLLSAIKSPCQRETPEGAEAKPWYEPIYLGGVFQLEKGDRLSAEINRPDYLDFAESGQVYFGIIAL

Cc1ccc(N(C)C)cc1
not listed: [19] | [20]
inactive: all other assays above

CC(=O)C(C)=CC1C(C)=CCCC1(C)C (stereo not drawn)
not listed: [20]
inactive: all other assays above

CCCCCCCCCCCCCO
active: [1] 32.1 µM | [2] 26.1 µM | [3] 31.2 µM | [4] 37.6 µM | [5] 37.8 µM | [7] 34.2 µM | [14] 34.7 µM | [15] 31.1 µM | [20] 29.8 µM | [17] 31.5 µM | [18] 36.4 µM
inactive: [6] | [8] | [9] | [19] | [11] | [12] | [13]

Cc1ccc2ncccc2c1
not listed: [10]
inactive: all other assays above

Cc1cccc(C)c1O
active: [19] 4.8 µM
not listed: [20]
inactive: all other assays above

O=c1c(O)c(-c2ccc(O)c(O)c2)oc2cc(O)cc(O)c12
active: [1] 20 µM | [2] 24.2 µM | [3] 20 µM | [4] 12.7 µM | [5] 28.5 µM | [7] 20 µM | [8] 32.8 µM | [15] 29.9 µM
not listed: [16] | [19] | [20]
inactive: all other assays above

COc1cc(-c2nc(NC(=O)c3cc4cc(C)cc(C)c4n3CC(=O)O)sc2CCC2CCCCC2)c(OC)cc1Cl
active: [1] 1.68 µM | [2] 1.38 µM | [3] 1.68 µM | [4] 1.89 µM | [5] 3.16 µM | [6] 8.51 µM | [7] 12.2 µM | [8] 4.61 µM | [9] 4.69 µM | [10] 3.25 µM | [19] 3.97 µM | [11] 4.31 µM | [12] 6.36 µM | [13] 10 µM | [14] 5.07 µM | [15] 3.43 µM | [17] 2.78 µM | [18] 5.48 µM
